The supplement of paper PMC10849652
Targets with a hit are over-represented here; the source holds about 7,900 in all. About 0.6% of all pairs of compound and target were hits. Unmarked numbers belong to inactive results.

Key:
Test in all cases: log2 fold change, soluble protein after heating vs DMSO (PISA); higher = thermal stabilisation; K562 cells, 10 uM, 30 min; active = over 0.2 and 3.5 SD of the protein, either way, in both replicates (recomputed)
IRAK-1-4 Inhibitor I = compound: C1COCCN1CCN2C3=CC=CC=C3N=C2NC(=O)C4=CC(=CC=C4)[N+](=O)[O-] [IRAK-1-4 Inhibitor I]
Procedure, shortened: (§1)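 Thermal stability values are relative to control samples and come from duplicates. They are expressed as log2 fold changes. For measurement, K562 cells (2×10^6 cells/mL) received 10 μM compound for 30 min, and aliquots were heated for 3 min over 48°C-58°C, pooled, and extracted at 4°C in PBS with 0.5% NP-40. Soluble protein, the supernatant after 21,000xg for 90 min, was quantified by TMTpro 16plex LC-MS/MS with equalised channel sums.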

ibrutinib = compound: C=CC(=O)N1CCC[C@@H](n2nc(-c3ccc(Oc4ccccc4)cc3)c3c(N)ncnc32)C1 [ibrutinib]
Procedure, shortened: as §1

[1] = compound: CC(=O)c1cnc2ccc(-c3cc(Cl)c(O)c(Cl)c3)nc2c1N[C@H]1CC[C@H](CN(C)C)CC1
Procedure, shortened: as §1

ralimetinib = compound: CC(C)(C)Cn1c(N)nc2ccc(-c3[nH]c(C(C)(C)C)nc3-c3ccc(F)cc3)nc21 [ralimetinib]
Procedure, shortened: as §1

[2] = compound: CC(C)(O)CC(=O)NCCn1ccc2ncnc(Nc3ccc(Oc4cccc(C(F)(F)F)c4)c(Cl)c3)c21
Procedure, shortened: as §1

[3] = compound: CC(C)C1=C2N=C(C=C(N2N=C1)NCC3=CC=CC=C3)NCCCCCCN
Procedure, shortened: as §1

[4] = compound: CC(C)C[C@@H](C=O)NC(=O)[C@H](CC(C)C)NC(=O)[C@H](CC(C)C)NC(=O)OCc1ccccc1
Procedure, shortened: as §1

pinometostat = compound: CC(C)N(C[C@H]1O[C@@H](n2cnc3c(N)ncnc32)[C@H](O)[C@@H]1O)[C@H]1C[C@@H](CCc2nc3cc(C(C)(C)C)ccc3[nH]2)C1 [pinometostat]
Procedure, shortened: as §1

[5] = compound: CC1=C(C(CC(=O)N1)C2=CC=C(C=C2)C(F)(F)F)C(=O)NC3=C(C=C4C(=C3)C=NN4)F
Procedure, shortened: as §1

[6] = compound: CC1=C(C2=C(C=C1)C(=O)C3=CC=CC=C3N2CCCN)C
Procedure, shortened: as §1

Sequence of UniProt O60231 (O60231 whole entry, looked up): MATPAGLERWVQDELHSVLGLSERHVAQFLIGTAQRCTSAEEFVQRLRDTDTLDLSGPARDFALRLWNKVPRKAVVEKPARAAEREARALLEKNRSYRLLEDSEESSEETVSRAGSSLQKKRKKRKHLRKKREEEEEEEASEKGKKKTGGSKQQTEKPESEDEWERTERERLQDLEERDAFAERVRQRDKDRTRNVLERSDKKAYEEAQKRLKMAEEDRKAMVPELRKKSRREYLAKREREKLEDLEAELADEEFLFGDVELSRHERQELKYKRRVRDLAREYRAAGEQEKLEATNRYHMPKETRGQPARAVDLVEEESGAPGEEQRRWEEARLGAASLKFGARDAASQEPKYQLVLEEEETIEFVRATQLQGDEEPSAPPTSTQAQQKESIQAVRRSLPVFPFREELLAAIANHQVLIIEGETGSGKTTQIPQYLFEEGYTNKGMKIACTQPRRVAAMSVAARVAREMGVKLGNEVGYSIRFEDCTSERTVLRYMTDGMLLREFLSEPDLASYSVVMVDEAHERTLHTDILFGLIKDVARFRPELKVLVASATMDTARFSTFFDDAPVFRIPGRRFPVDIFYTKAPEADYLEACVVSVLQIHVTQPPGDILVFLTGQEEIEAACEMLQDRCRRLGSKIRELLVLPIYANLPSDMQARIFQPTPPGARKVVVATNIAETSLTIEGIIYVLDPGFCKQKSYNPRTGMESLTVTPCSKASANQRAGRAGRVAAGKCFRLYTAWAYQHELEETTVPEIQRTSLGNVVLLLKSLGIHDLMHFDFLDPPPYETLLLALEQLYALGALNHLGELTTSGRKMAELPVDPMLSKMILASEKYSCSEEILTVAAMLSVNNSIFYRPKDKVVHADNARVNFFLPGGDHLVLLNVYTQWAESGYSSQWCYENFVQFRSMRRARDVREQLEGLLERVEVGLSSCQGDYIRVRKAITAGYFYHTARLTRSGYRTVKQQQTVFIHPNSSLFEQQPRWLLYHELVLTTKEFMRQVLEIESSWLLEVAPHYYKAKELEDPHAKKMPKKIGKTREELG
Sequence of UniProt Q9UBQ6 (Q9UBQ6 whole entry, looked up): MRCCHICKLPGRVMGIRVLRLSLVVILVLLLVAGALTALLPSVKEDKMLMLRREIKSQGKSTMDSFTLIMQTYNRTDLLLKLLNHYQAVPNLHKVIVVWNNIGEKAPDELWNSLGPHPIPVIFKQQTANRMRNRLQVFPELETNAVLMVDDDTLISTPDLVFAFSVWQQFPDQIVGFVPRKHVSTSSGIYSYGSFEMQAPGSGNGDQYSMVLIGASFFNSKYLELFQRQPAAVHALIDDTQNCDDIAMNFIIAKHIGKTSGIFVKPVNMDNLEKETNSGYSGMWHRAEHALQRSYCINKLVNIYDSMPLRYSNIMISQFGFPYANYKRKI
Sequence of UniProt Q16254 (Q16254 whole entry, looked up): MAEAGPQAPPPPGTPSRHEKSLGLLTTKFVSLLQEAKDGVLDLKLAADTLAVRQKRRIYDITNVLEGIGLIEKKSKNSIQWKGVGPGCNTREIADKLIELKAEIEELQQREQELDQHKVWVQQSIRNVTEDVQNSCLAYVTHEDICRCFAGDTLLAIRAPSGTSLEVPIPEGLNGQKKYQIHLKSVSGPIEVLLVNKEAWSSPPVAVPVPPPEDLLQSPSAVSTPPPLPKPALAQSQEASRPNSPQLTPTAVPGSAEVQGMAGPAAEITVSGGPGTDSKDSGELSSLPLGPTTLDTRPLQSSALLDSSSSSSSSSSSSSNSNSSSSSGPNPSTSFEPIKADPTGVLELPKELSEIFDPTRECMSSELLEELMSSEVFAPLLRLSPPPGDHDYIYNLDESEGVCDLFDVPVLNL
Sequence of UniProt Q9H410 (Q9H410 whole entry, looked up): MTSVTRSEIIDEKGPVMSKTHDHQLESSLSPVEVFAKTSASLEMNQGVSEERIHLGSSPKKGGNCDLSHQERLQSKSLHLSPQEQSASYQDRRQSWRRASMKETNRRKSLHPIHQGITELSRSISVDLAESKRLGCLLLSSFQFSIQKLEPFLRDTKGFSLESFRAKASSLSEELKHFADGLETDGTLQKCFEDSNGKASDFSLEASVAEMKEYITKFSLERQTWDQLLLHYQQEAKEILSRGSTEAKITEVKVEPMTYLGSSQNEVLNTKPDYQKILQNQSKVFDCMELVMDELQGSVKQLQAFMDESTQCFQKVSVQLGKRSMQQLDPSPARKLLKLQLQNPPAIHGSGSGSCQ
Sequence of UniProt P11182 (P11182 whole entry, looked up): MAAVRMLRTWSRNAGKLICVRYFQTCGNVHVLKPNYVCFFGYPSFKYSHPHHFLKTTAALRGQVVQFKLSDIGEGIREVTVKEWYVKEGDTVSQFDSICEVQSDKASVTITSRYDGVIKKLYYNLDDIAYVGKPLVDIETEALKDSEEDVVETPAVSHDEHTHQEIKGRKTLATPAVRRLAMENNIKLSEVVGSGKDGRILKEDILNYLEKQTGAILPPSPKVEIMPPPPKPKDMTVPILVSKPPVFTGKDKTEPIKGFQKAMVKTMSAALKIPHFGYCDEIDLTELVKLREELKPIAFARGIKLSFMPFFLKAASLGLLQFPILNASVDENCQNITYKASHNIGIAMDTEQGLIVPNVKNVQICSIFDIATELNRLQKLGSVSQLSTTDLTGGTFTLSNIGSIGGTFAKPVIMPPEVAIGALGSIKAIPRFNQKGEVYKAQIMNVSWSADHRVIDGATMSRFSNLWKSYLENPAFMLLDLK
Sequence of UniProt P98082 (P98082 whole entry, looked up): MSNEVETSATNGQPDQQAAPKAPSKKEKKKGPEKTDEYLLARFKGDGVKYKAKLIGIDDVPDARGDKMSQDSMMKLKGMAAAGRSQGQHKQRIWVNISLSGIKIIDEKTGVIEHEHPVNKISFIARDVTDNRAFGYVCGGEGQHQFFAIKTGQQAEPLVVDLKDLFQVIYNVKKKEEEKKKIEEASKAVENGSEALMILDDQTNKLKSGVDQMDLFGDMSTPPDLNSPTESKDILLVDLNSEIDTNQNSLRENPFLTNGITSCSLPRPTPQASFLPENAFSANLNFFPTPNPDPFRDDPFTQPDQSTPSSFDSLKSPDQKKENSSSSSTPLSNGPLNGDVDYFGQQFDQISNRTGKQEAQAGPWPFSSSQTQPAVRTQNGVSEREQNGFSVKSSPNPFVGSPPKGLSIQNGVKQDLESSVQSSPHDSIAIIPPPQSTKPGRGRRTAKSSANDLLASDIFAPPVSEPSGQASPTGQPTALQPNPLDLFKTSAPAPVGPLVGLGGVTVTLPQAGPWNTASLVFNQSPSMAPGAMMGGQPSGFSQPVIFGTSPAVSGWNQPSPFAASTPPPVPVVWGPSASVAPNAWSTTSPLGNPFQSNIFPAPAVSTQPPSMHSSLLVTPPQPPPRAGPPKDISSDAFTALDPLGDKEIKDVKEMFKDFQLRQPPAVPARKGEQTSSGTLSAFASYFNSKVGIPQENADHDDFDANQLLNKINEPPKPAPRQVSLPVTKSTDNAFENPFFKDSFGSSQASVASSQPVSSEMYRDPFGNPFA
Sequence of UniProt Q8NBA8 (Q8NBA8 whole entry, looked up): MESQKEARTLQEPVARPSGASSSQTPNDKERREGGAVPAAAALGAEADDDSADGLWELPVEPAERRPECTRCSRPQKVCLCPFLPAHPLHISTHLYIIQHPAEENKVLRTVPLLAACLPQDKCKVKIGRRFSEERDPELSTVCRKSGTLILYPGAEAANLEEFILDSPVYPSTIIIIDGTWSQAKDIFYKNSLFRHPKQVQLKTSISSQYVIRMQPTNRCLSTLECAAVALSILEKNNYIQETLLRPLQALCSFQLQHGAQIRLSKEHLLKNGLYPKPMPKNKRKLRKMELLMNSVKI
Sequence of UniProt P13498 (P13498 whole entry, looked up): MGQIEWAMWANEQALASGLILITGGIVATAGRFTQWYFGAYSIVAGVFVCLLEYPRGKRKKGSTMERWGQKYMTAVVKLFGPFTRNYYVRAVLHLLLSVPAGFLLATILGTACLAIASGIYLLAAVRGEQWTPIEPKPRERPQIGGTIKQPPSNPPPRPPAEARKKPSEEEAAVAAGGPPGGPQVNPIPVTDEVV
Sequence of UniProt Q9H2U1 (Q9H2U1 whole entry, looked up): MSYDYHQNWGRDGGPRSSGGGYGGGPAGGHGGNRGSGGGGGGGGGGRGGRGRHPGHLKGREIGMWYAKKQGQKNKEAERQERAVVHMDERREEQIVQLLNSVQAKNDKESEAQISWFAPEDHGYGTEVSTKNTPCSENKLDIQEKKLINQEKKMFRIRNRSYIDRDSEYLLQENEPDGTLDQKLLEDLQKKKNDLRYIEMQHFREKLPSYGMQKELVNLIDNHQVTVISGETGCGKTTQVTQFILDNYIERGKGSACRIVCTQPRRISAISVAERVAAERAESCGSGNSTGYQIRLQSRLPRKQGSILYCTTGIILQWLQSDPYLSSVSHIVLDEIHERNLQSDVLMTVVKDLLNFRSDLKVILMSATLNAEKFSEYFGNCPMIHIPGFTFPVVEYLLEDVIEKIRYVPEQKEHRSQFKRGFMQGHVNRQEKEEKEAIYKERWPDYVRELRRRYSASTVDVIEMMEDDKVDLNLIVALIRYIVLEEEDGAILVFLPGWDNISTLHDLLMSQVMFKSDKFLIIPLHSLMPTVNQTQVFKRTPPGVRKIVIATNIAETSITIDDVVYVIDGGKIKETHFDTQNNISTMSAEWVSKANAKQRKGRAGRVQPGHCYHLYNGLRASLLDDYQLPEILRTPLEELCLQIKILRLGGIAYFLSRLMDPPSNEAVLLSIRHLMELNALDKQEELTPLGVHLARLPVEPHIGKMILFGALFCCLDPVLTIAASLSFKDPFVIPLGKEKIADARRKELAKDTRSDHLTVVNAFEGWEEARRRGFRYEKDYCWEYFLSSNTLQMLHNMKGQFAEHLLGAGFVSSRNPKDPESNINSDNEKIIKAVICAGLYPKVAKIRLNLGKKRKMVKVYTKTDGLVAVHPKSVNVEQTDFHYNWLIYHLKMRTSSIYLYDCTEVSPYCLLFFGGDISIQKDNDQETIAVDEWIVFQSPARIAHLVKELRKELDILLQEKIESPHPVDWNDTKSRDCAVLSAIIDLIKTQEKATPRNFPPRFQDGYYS

Row | Target | log2 fold change (IRAK-1-4 Inhibitor I) | log2 fold change (ibrutinib) | log2 fold change [1] | log2 fold change (ralimetinib) | log2 fold change [2] | log2 fold change [3] | log2 fold change [4] | log2 fold change (pinometostat) | log2 fold change [5] | log2 fold change [6]
1 | EXOC4 (UniProt Q96A65) | -0.123 | -0.028 | -0.007 | 0.024 | -0.099 | -0.442 (active) | 0.04 | 0.143 | 0.035 | -0.01
2 | DBT (UniProt P11182) | -0.004 | 0.019 | 0.021 | 0.109 | 0.006 | 0.027 | 0.023 | 0.002 | 0.015 | 0.352 (active)
3 | ELOC (UniProt Q15369) | 0.017 | -0.011 | -0.018 | -0.027 | -0.07 | -0.032 | -0.042 | 0.008 | 0.002 | 0.165
4 | CTSC (UniProt P53634) | 0.008 | 0.011 | -0.003 | -0.034 | 0.016 | -0.061 | 0.015 | -0.031 | -0.018 | -0.038
5 | DTWD1 (UniProt Q8N5C7) | 0.043 | 0.014 | 0.076 | 0 | -0.022 | 0.161 | -0.021 | -0.026 | -0.109 | 0.136
6 | EOGT (UniProt Q5NDL2) | -0.002 | 0.005 | 0.006 | -0.036 | 0.016 | -0.024 | 0.026 | 0.075 | 0.002 | 0.003
7 | CTSL (UniProt P07711) | 0.068 | 0.009 | 0.099 | 0.022 | -0.014 | -0.412 (active) | 0.098 | -0.006 | -0.01 | -0.031
8 | DCAF10 (UniProt Q5QP82) | 0 | 0 | -0.006 | -0.082 | -0.041 | 0.02 | 0.026 | -0.016 | 0.061 | 0.01
9 | EXTL2 (UniProt Q9UBQ6) | -0.018 | 0.019 | -0.073 | -0.061 | 0.062 | 0.01 | 0.041 | 0 | 0.021 | 0.12
10 | ERCC2 (UniProt P18074) | -0.01 | 0.003 | -0.165 | 0.014 | 0.016 | -0.068 | 0.03 | 0.078 | 0.021 | -0.016
11 | CTSB (UniProt P07858) | -0.009 | 0.032 | 0.013 | -0.044 | 0.011 | -0.426 (active) | 0.037 | -0.031 | 0.042 | -0.053
12 | DOCK8 (UniProt Q8NF50) | 0.047 | 0.015 | 0.029 | 0.105 | -0.198 | 0.152 | 0.274 | 0.059 | 0.064 | -0.121
13 | DDX5 (UniProt P17844) | -0.114 | 0.002 | -0.358 (active) | -0.024 | -0.189 | -0.12 | 0.069 | 0.017 | -0.067 | 0.072
14 | EEF1G isoform 2 (UniProt P26641) | -0.02 | -0.083 | 0.044 | 0.059 | 0.006 | -0.067 | -0.024 | 0.042 | -0.015 | 0.017
15 | DAB2 (UniProt P98082) | -0.009 | 0.004 | -0.093 | 0.082 | -0.119 | -0.02 | 0.138 | 0.049 | -0.031 | -0.075
16 | EDC3 (UniProt Q96F86) | -0.029 | -0.082 | -0.643 (active) | 0.013 | -0.117 | -0.223 | 0.019 | 0.011 | 0.039 | -0.049
17 | DNAJC7 (UniProt Q99615) | -0.041 | -0.012 | -0.007 | -0.014 | -0.022 | -0.117 | 0.023 | -0.034 | -0.003 | 0.04
18 | CTU1 (UniProt Q7Z7A3) | 0.026 | 0.041 | 0.02 | 0.005 | -0.054 | -0.052 | -0.041 | 0.007 | 0.007 | -0.021
19 | DTWD2 (UniProt Q8NBA8) | 0.094 | 0.001 | 0.009 | 0.092 | -0.07 | -0.179 | 0.003 | 0.082 | 0.031 | -0.004
20 | DSN1 (UniProt Q9H410) | -0.143 | -0.038 | -0.041 | -0.131 | -0.055 | -0.106 | 0.004 | -0.037 | -0.036 | -0.045
21 | E2F4 (UniProt Q16254) | -0.025 | -0.009 | -0.073 | 0.011 | -0.072 | -0.167 | 0.038 | 0.001 | 0 | -0.119
22 | EDEM2 (UniProt Q9BV94) | 0.181 | -0.014 | -0.062 | -0.138 | -0.009 | -0.071 | 0.065 | -0.001 | 0.009 | 0.022
23 | DHX36 (UniProt Q9H2U1) | -0.053 | 0.014 | 0.001 | 0.111 | 0.009 | -0.025 | 0.056 | 0.153 | 0.031 | -0.206
24 | DHRS1 (UniProt Q96LJ7) | 0.037 | 0.105 | 0.045 | 0.014 | 0 | 0.614 | 0.21 | -0.087 | 0.003 | 0.071
25 | CYBA (UniProt P13498) | 0.044 | 0.024 | -0.024 | -0.041 | -0.152 | -0.43 (active) | 0.121 | -0.036 | -0.018 | -0.026
26 | DBR1 (UniProt Q9UK59) | -0.04 | 0.02 | -0.043 | 0.037 | 0.006 | 0.032 | -0.026 | -0.012 | 0.065 | 0.114
27 | EEF1A1 (UniProt P68104) | 0.133 | 0.121 | 0.05 | 0.133 | -0.052 | -0.037 | -0.019 | -0.028 | 0.01 | -0.178
28 | EBNA1BP2 (UniProt Q99848) | -0.143 | -0.013 | 0.013 | 0.27 | 0.124 | 0.213 | -0.026 | 0.439 | 0.006 | -1.4 (active)
29 | DHFR (UniProt P00374) | -0.065 | -0.008 | -0.06 | 0.192 | -0.044 | 0.101 | 0.083 | 0.255 | -0.114 | 0.2
30 | DHX16 (UniProt O60231) | -0.006 | 0 | -0.257 (active) | -0.001 | -0.025 | -0.002 | 0.009 | 0.004 | -0.045 | 0.159
